Shown are actives, neighbours in structure and some others; about 12% of the full set was active somewhere.
L3MBTL1 inh = inhibitors of human L3MBTL1 | Q9Y468 | AlphaScreen L3MBTL1–H3K9me1 peptide binding | Potency, µM (series often up to 57.1 µM), for the others: at the highest dose activity, negative = inhibition, actives largely listed as inhibitors | 230,000 tested, 0.66% active | AID 485360; also: % is scaled to controls: 0 for no effect and ±100 for the full control effect; nearly all actives have a fitted effect of over 60% in size
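AlphaScreen assay: L3MBTL1 (50 nM final) was preincubated 30 min at room temperature with biotinylated H3(1-15)K9me1 peptide (75 nM final), then 30 min with library compounds; streptavidin donor and nickel chelate acceptor beads (10 ug/mL final) added, 30 min dark.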
Sfp inh = inhibitors of Bacillus subtilis Sfp phosphopantetheinyl transferase. Q9F4F7. Biochemical Sfp PPTase activity, qHTS. Potency, µM, without a hit: largest response in the series, negative = inhibition, hits mostly inhibitors. 310,000 tested, 3.5% active. AID 1490;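 also: the enzyme is Sfp with the accession as filed and its product quenches rhodamine fluorescence; 0% = enzyme reaction without inhibitor and -100% = no enzyme wells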
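Step 1, compound plus 15 nM Sfp-PPTase, 15 min, room temperature. Step 2, add rhodamine-CoA (5 uM) and BHQ-2-YbbR (12.5 uM). Step 3, read 525/598 nm fluorescence at 0 and 30 min.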
G9a inh = inhibitors of human histone lysine methyltransferase G9a | Q96KQ7 | G9a H3K9 monomethylation, AlphaScreen, 2 h | Potency, µM (highest dose often 102 µM), inactives show at the highest dose activity, negative = inhibition, usual class: inhibitors | 350,000 tested, 8.8% active; also: % is scaled to controls: 0 for no effect and ±100 for the full control effect; nearly all actives have a fitted effect of over 75% in size
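Methyltransferase reactions run at room temperature for 2 h (20 nM enzyme, 500 nM biotin-H3K9 peptide, 20 uM SAM) after a 15 min compound preincubation; product detected by AlphaScreen beads and anti-H3K9me1 antibody.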
HP1b chromo inh = blocks HP1-beta chromodomain binding to methylated histone tails; P83916; AlphaScreen HP1-beta / biotin-H3K9me3 peptide binding; Potency, µM (titrated, usually from 114 µM), without a hit: at the highest dose activity change, negative = inhibition, actives largely listed as inhibitors; 390,000 tested, 0.56% active; AID 540317; also: nearly all actives have a fitted effect of over 70% in size
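HP1-beta protein (50 nM final) preincubated 30 min at room temperature with biotinylated H3(1-18)K9me3 peptide (50 nM) in PBS pH 7.4, 0.01% Tween-20, then compound added for 30 min. AlphaScreen streptavidin donor/nickel chelate acceptor beads (10 ug/mL final), 30 min dark, luminescence read.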
JMJD2A Tudor inh = inhibitors of human JMJD2A Tudor domain; Potency, µM (doses to about 114 µM), without a hit: top-dose activity change, negative = inhibition, usual class: inhibitors; 390,000 tested, 4.4% active; AID 504339; AlphaScreen JMJD2A-Tudor / H3K4me3 peptide binding; O75164; also: % is scaled to controls: 0 for no effect and ±100 for the full control effect; nearly all actives have a fitted effect of over 50% in size
BAZ2B inh = blocks human BAZ2B; 360,000 tested, 4.4% active; Potency, µM (series often up to 114 µM), without a hit: top-dose activity change, negative = inhibition, usual class: inhibitors; AID 504333; AlphaScreen BAZ2B-H3K14Ac peptide displacement; also: % is scaled to controls: 0 for no effect and ±100 for the full control effect; nearly all actives have a fitted effect of over 60% in size
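Complex of BAZ2B and biotin-H3K14Ac (50 nM apiece) forms over 30 min at RT, then faces library compounds up to 110 uM for another 30 min; AlphaScreen beads added, 20 min dark incubation, luminescence read.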
An asterisk follows results filed as active; ? = inconclusive; / = no result given; [ ] = dose if it differs, or a comment. Calls follow the shape of the dose curve; as a rule, active = well fitted curve in the direction sought with a large enough effect; inconclusive = small, poorly fitted or top-dose-only effect, or another doubt; inactive = no such curve, though single readings can be large; an effect the other way counts as inactive or inconclusive. Potency is read from the fitted curve at half-maximal effect.

SMILES	L3MBTL1 inh	Sfp inh	G9a inh	HP1b chromo inh	JMJD2A Tudor inh	BAZ2B inh
CN(C)c1ccc(C(c2nnnn2C(C)(C)C)N2CCN(C(=O)c3ccco3)CC2)cc1 (stereo not given)	-4%	-24%	10µM*	-16%	-28%	-30%
O=C1CCC[C@@H]2CC(NCc3ccc(Cl)c(Cl)c3)C[C@@H]3CCN1[C@H]23 (stereo not given in full)	/	-9%	?	/	/	/
Cc1c(Cl)cccc1NC(=O)Cn1cccc1	-1%	1%	?	-6%	-25%	?
Cc1cc(C)n2nc(SCC(=O)NC(=O)c3ccc(OC(F)F)cc3)nc2n1	-2%	/	/	55%	-11%	/
O=C(CCc1nnc(Cc2ccc3c(c2)OCO3)o1)NCc1nc2ccccc2s1	0%	17%	45µM*	53%	-23%	1%
CC(=O)C1=C(C)NC(=O)NC1c1ccc(OC2CCCC2)cc1 (stereo not given)	-2%	-9%	5%[12.7 µM]	23%	-8%	7%
CCCc1cc(=O)[nH]c(Nc2ccccc2O)n1	/	/	-7%[59 µM]	36%	-1%	-5%
CCOC(=O)Cc1c(C)[nH]c(=S)[nH]c1=O	3%	79µM*	-19%[59 µM]	20%	56µM*	-13%
CN(C)S(=O)(=O)N1C(=O)c2ccccc2C1=O	0%	13µM*	-10%[2.33 µM]	32%	1%	-19%
N#Cc1c(-n2ncnc2-c2cccc(Cl)c2)sc2c1CCCCC2	/	/	-32%[59 µM]	8%	-24%	-13%
Cc1cc(C(F)(F)F)c(C#N)c(SCC(=O)Nc2nc3ccccc3s2)n1	-1%	3%	5%[59 µM]	44%	-16%	3%
CC(C)(C)c1cc(C(=O)N/N=C/c2ccc(-c3ccccc3[N+](=O)[O-])o2)n[nH]1	/	-7%	40µM*	-23%	?	?
CCCCn1c(-c2nn(C)c(C)c2Cl)n[nH]c1=S	1%	8%	11µM*	-30%	8.9µM*	11%[57.1 µM]
CC(=O)N1CC(C)Oc2ccc(S(=O)(=O)NC(CC(=O)O)c3cc(C)ccc3C)cc21 (stereo not given)	/	26%	-4%[59 µM]	50%	9%	-9%
COc1ccc(CCNc2ncnc3nc[nH]c23)cc1	/	/	/	29%	-2%	/
CC(=O)C1C(=O)CC(c2ccc(Cl)cc2)CC1=O (stereo not given)	-3%	18%	56µM*	9%	?	-23%
Cc1nc(SCC(=O)Nc2nc3ccccc3s2)c(C#N)c(C)c1C	10%	50µM*	10µM*	42%	3%	-1%
O=c1[nH]c(CN2CCOCC2)nc2ccccc12	10%	-15%	0%	19%	1%	/
O=C(Nc1ccc(Cl)c(S(=O)(=O)N2CCCCC2)c1)c1ccncc1	-10%	/	56µM*	12%	-12%	1%
C=CCNc1nc(-c2cccs2)c(CC(=O)O)s1	/	-8%	-5%[12.7 µM]	-8%	4%	?
COc1ccc2c(c1)OC(=O)CC2c1ccccc1C (stereo not given)	/	-3%	3%	/	/	/
O=C(CC1CC2CCC1C2)Nc1nc(-c2ccccn2)cs1 (stereo not given)	/	35µM*	20µM*	8%	-23%	45µM*
Cc1ccc(-c2noc(CCC(=O)N(C)c3ccccc3C)n2)cc1	16%	50µM*	12%	43%	4%	2%
Cc1cc2nn(-c3ccc(F)cc3)nc2cc1NC(=O)c1cc(Cl)ccc1Cl	/	/	?	18%	6%	-7%
O=C(CSc1nnc(CCc2ccccc2)n1-c1ccc(Cl)cc1)c1ccccc1	1%	-19%	11µM*	2%	-33%	-32%
SMILES	L3MBTL1 inh	Sfp inh	G9a inh	HP1b chromo inh	JMJD2A Tudor inh	BAZ2B inh
CN(c1ccccc1)S(=O)(=O)c1cccc(NC(=O)CN2C(=O)NC3(CCCC3)C2=O)c1	0%	/	56µM*	13%	-14%	4%
Cc1ccc(-c2nc3ccc([N+](=O)[O-])cc3[nH]2)cc1	-9%	10%	?	13%	-33%	-35%
CC(=O)C1=C(O)C(=O)N(c2ccc(O)cc2)C1c1ccccc1[N+](=O)[O-] (stereo not given)	3%	35µM*	14µM*	-3%	-7%	-28%
Cc1ccccc1-c1noc(CCC(=O)NCC2CCCO2)n1 (stereo not given)	/	9%	13µM*	14%	-13%	7%
CN1CCN(c2ncc3ncc(=O)n(CCC#N)c3n2)CC1	/	19%	6%[0.501 µM]	/	/	/
C[C@H]1Cc2c(COc3ccccc3)nc3c(c2CO1)CN(C(=O)c1ccco1)CC3	/	7%	/	/	/	/
Cc1noc(C)c1COc1ccccc1C(=O)NC(C)c1ccc(F)cc1 (stereo not given)	/	/	/	21%	-14%	/
C=CCNC(=O)c1ccc(Cn2c(=S)[nH]c3cc4c(cc3c2=O)OCO4)cc1	8%	26%	12%[59 µM]	8%	?	-9%
CCOc1ncccc1C(=O)Nc1ccc(C)c(S(=O)(=O)N2CCCCCC2)c1	7%	/	12%[59 µM]	46%	20µM*	0%
COc1ccc(C(=O)N(Cc2ccc(N(C)C)cc2)Cc2ccco2)cc1Cl	/	/	?	?	35µM*	20µM*
Cc1cccc(C(=O)NC(=S)NNC(=O)COc2c(C)cccc2C)c1	12%	-15%	7.9µM*	-20%	?	-12%
COc1cccc(C=Nc2cccnc2)c1O	-4%	4%	?	/	/	-9%
Cn1c(-c2sccc2OCc2ccc(Cl)cc2Cl)n[nH]c1=S	-29%	3%	3.2µM*	-16%	-17%[11.4 µM]	?
COc1ccc(C(CC(=O)O)NC(=O)COc2cc(C)ccc2C)cc1OC (stereo not given)	/	?	32µM*	4%	-13%	/
Cc1cc(C)cc(-c2nnc(SCC(=O)NCC3CCCO3)o2)c1 (stereo not given)	/	/	/	33%[57 µM]	5%	/
Cc1cccc(C)c1N(Cc1ccccc1F)S(C)(=O)=O	-4%[11.4 µM]	1%	6%	-9%	-30%	-3%
Cc1[nH]c2ccccc2c1/C=N/NC(N)=S	-17%	-5%	-26%[59 µM]	1%	-25%	-34%
COc1ccc(S(=O)(=O)N2CN(Cc3ccco3)c3nc4ccccc4nc32)cc1	/	56µM*	?	1%	?	?

Source: PubChem BioAssay
